# Compound activity from PubChem BioAssay.
# JMJD2A Tudor = blocks the human JMJD2A Tudor domain; AlphaScreen JMJD2A-Tudor / H3K4me3 peptide binding; 4.4% of 390,000 active; Potency, µM (series often up to 114 µM), inactives show at the highest dose activity change, negative = inhibition, usual class: inhibitors; O75164; AID 504339; further: on the % scale 0 is the no-effect control and ±100 the full control effect; nearly all actives have a fitted effect of over 50% in size
# BAZ2B block = inhibitors of human BAZ2B bromodomain. Q9UIF8. AID 504333. AlphaScreen BAZ2B-H3K14Ac peptide displacement. Potency, µM (series often up to 114 µM), inactives show at the top dose activity change, negative = inhibition, most hits filed as inhibitors. 4.4% of 360,000 active; further: on the % scale 0 is the no-effect control and ±100 the full control effect; nearly all actives have a fitted effect of over 60% in size
#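 Protein-peptide AlphaScreen: BAZ2B 50 nM, b-H3K14Ac 50 nM, 1x PBS pH 7.4 + 0.01% Tween-20. Preincubation 30 min RT; cpd 30 min RT (top 110 uM); beads 20 min RT, light-protected.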
# G9a inh = G9a (human) methyltransferase inhibition; Potency, µM (titrated, usually from 102 µM), inactives show top-dose activity, negative = inhibition, most hits filed as inhibitors; G9a H3K9 monomethylation, AlphaScreen, 2 h; Q96KQ7; AID 504332; 8.8% of 350,000 active; further: on the % scale 0 is the no-effect control and ±100 the full control effect; nearly all actives have a fitted effect of over 75% in size
# Target sequence (Q96KQ7 913-1193 limits assumed): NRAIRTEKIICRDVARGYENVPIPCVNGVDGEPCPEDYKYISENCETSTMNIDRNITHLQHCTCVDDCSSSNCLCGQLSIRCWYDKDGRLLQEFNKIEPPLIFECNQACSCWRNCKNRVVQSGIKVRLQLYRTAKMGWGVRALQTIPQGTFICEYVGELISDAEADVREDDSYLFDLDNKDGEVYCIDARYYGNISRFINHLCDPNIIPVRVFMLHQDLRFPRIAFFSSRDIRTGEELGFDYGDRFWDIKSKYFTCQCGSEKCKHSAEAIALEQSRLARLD
#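 Compounds were preincubated with 20 nM G9a for 15 min, after which biotinylated H3K9 peptide (500 nM) and SAM (20 uM) started a 2 h room-temperature reaction. Monomethylated product was quantified by antibody-based AlphaScreen chemiluminescence.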
# Sfp inh = blocks B. subtilis Sfp PPTase activity; Q9F4F7; Biochemical Sfp PPTase activity, qHTS; Potency, µM, for inactives: largest response in the series, negative = inhibition, most hits filed as inhibitors; 3.5% of 310,000 active; AID 1490;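 further: the enzyme is Sfp with the accession as filed and its product quenches rhodamine fluorescence; 0% = enzyme reaction without inhibitor and -100% = no enzyme wells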
#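 Buffer: 50 mM Hepes-Na pH 7.6, 10 mM MgCl2, 0.01% Nonidet P-40, 0.01% BSA. Enzyme 15 nM, pre-exposed to compound 15 min; substrates then added and fluorescence change tracked over 30 min.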
# HP1b chromo inh = blocks HP1-beta chromodomain binding to methylated histone tails; Potency, µM (series often up to 114 µM), inactives show at the highest dose activity change, negative = inhibition, most hits filed as inhibitors; P83916; AlphaScreen HP1-beta / biotin-H3K9me3 peptide binding; 0.56% of 390,000 active; further: nearly all actives have a fitted effect of over 70% in size
# Target sequence (P83916 whole entry, looked up): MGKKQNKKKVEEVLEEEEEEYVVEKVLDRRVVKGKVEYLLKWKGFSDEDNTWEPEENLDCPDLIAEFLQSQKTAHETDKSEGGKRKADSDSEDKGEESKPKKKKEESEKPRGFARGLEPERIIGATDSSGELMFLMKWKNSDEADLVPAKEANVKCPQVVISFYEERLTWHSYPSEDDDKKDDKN
#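 AlphaScreen: HP1-beta (50 nM) preformed 30 min with biotin-H3(1-18)K9me3 peptide (50 nM) in PBS pH 7.4, 0.01% Tween-20. Compound added for 30 min at RT, then streptavidin donor/nickel chelate acceptor beads (10 ug/mL) for 30 min.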
# * marks the source's active call; other numbers are inactive results; ? = inconclusive; · = no result shown; ! = a repeat was not active; [ ] = remark or other dose. Hits are enriched below; roughly 12% of the tested compounds scored in any of these assays. The call rests on the fitted dose curve; in most records, active means well fitted curve in the direction sought with a large enough effect; inconclusive means small, poorly fitted or top-dose-only effect, or another doubt; inactive means no such curve, though single readings can be large; an effect the other way counts as inactive or inconclusive. Potency means the concentration at half of the fitted maximal effect.
SMILES,JMJD2A Tudor,BAZ2B block,G9a inh,Sfp inh,HP1b chromo inh
CCn1c(-c2cc(OC)c(OC)c(OC)c2)n[nH]c1=S,7.94µM*,-8.2%,?,2.0%,42.2%
COc1ccc(S(=O)(=O)Cc2ccc(C(=O)NC3CCC(C)CC3)o2)cc1 (centres undefined),-17.9%,-12.1%,25.3%,9.9%,30.4%
O=C(NCc1ccc(Cl)cc1Cl)Nc1ccccc1,0.4%,·,·,·,17.3%
Cc1ccc(S(=O)(=O)NNC(=S)NCC2CCCO2)cc1 (centres undefined),-13.8%,-15.1%,25.1µM*,-15.4%,-15.6%
CCOC(=O)c1c(C)[nH]c(C)c1S(=O)(=O)NCC1CCN(Cc2cccc(Cl)c2)CC1,?,-32.3%,?,3.5%,-8.4%[57 µM]
NC(=O)c1c(NC(=O)c2cccnc2Cl)sc2c1CCCC2,-3.4%,-4.6%,17.8µM*,1.5%,17.0%
Cc1ccc(N/N=C/c2ccc(N3CCOCC3)cc2)cc1C,39.8µM*,?,2.51µM*,?,79.4µM*
CSc1nnc(N2C(=O)C(O)=C(C(=O)c3ccco3)C2c2ccc(F)cc2)s1 (centres undefined),-2.6%,?,22.4µM*,35.5µM*,39.2%
Nc1nc2ccc(S(=O)(=O)N3CCCCC3)cc2s1,-9.9%,-1.2%,6.31µM*,10µM*,6.8%
O=C(O)Cc1sc(N/N=C\c2ccccc2)nc1-c1ccccc1,?,?,3.16µM*,39.8µM*,-23.0%
CCOC(=O)C1CCN(C(=O)c2cc3ccc4ccc(C)[nH]c4c3n2)CC1,-20.1%,2.6%[57.1 µM],14.1µM*,·,-1.9%
O=C(c1cc(-c2ccc(Cl)c(Cl)c2)on1)N1CCCCCC1,15.7%,14.8%,-12.6%,-7.3%,17.8%
CCOc1ccc2nc(NC(=O)c3ccc(OCC4CCCO4)cc3)sc2c1 (centres undefined),-1.7%,13.7%,44.7µM*,?,24.8%
COc1ccc(-n2cnnc2SCC(=O)c2cc(C)n(Cc3cccs3)c2C)cc1,?,·,?,-14.5%,2.5%
CCn1c(=O)c(C(=O)NCc2ccc(F)cc2)c(O)c2ccccc21,91.0%,24.0%,157.6%,0.0%,145.7%
Cc1ccc(C)c(CSc2nnc([C@@H]3CCCN3)o2)c1,-21.6%,?,-38.1%,-16.6%,32.2%
CC(=O)C1=C(C)NC2(O)c3ccccc3C(=O)C12O (centres undefined),4.4%,-16.1%,-24.6%,-0.5%,39.6%
Cc1cc(C)nc(NN2C(=O)/C(=C/c3ccccc3)SC2=S)n1,-10.9%,-8.3%,39.8µM*,31.6µM*,0.6%
O=C(CSc1nc(NS(=O)(=O)c2ccccc2)cc(=O)[nH]1)Nc1ccc(Cl)cc1,-26.5%,79.4µM*,70.8µM*,1.3%,53.6%
Cc1cc(C(=O)CSc2nc3ccccc3[nH]2)c(C)n1C,56.2µM*,?,?,-90.0%,?
O=[N+]([O-])c1ccc(Cl)c(/C=N/N2CCN(Cc3ccc(Cl)cc3)CC2)c1,23.2%,22.4µM*,10µM*,-2.8%,23.3%
COc1cc(NC2=Nc3cccc4cccc2c34)cc(OC)c1OC,?,50.1µM*,50.1µM*,-1.6%,?
NS(=O)(=O)c1ccc(NC(=O)COC(=O)c2cc(Cl)ccc2[N+](=O)[O-])cc1,-13.7%,-15.3%,-4.8%[59 µM],4.4%,7.6%
Nc1ccc(S(=O)(=O)c2cc(O)c3ccccc3c2O)cc1,44.7µM*,·,·,·,12.6µM*
CC(=O)NC1=NC(=O)/C(=C/N2CCCCC2)S1,-10.1%,-2.3%,-4.6%[59 µM],18.2%,5.7%
SMILES,JMJD2A Tudor,BAZ2B block,G9a inh,Sfp inh,HP1b chromo inh
CCOC(=O)c1cc(C)sc1NC(=O)CN1CCN(C(=O)C2CCCO2)CC1 (centres undefined),-5.3%,-6.4%,·,2.1%,26.8%
Cc1cc(C)n2cc(CSc3nnnn3-c3ccc(Cl)cc3)nc2n1,-19.7%,2.1%,39.8µM*,?,22.3%
c1ccc(-n2ncc3c2ncn2nc(CSc4nc5ccccc5s4)nc32)cc1,?,-29.5%,-6.8%[12.7 µM],7.9%,-5.9%
O=C(O)c1cc(-c2ccc(N3CCOCC3)cc2)nn1-c1ccc(F)cc1,-3.4%,-8.9%,-12.2%[59 µM],13.1%,10.6%
CCCCCCCCCCCCCCCCCC(=O)OC(CC(=O)O)C[N+](C)(C)C (centres undefined),·,·,16.8µM*!,·,·
COc1ccccc1/C=C1\SC(=S)N(NS(=O)(=O)c2ccc(C)cc2)C1=O,?,50.1µM*,?,-15.1%,-17.8%
O=C(CSc1nc(O)cc(=O)n1-c1ccccc1)NCc1ccccc1,?,9.0%,-34.3%[12.7 µM],-5.5%,32.0%
O=C(CSc1ncn(-c2ccccc2)n1)Nc1nc(-c2ccccc2)cs1,-7.4%,-3.8%,-2.6%[59 µM],-17.4%,32.2%
